Consider 14 compounds from PubChem BioAssay.

Test [1] concerns Plasmodium falciparum Sir2 (PF13_0152, Sir2A). Put plainly: Plasmodium falciparum Sir2A binding compounds – biochemical, small-molecule microarray, 635 nm fluorescence, primary screen (AID 1098).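 Further: score merges spot fluorescence intensity with its signal-to-noise ratio.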 The conditions noted are these: fluorescence 635 nm, higher = more signal.
Test [2] can be described thus: probe aDKK1 binding to arrayed compounds – biochemical, biotinylated probe, 635/667 nm fluorescence, primary screen (AID 1099).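 Further: score merges 667nm spot fluorescence with signal to noise across triplicate slides; reference of the scale not given here.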 The note with it: small-molecule microarray, higher = more signal.
Test [3] can be described thus: probe aCHRDL2 binding to arrayed compounds – biochemical, biotinylated probe, 635/667 nm fluorescence, primary screen (AID 1100). The conditions noted are these: small-molecule microarray, higher = more signal.
The nature of test [4]: change in splice reporter luminescence, either direction, cell-based, HEK293, spliceosome inhibition project, primary screen (AID 1101).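 Further: HEK293 cells carrying a splicing-competent luciferase reporter gene; test concentration not given here.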 The note with it: HEK293 splicing luciferase reporter, 24 h, higher = more signal, called active from +8 up or from −8 down.
For test [5], the target named is Fibroblast growth factor 10 (Homo sapiens) (UniProt O15520). The experiment in a line: compounds binding fibroblast growth factor 10 – biochemical, small-molecule microarray, 635 nm fluorescence, primary screen (AID 1102). The conditions noted are these: FGF10 binding, fluorescence 635 nm, higher = more signal.
Sequence of Fibroblast growth factor 10 (Homo sapiens) (O15520 whole entry, looked up): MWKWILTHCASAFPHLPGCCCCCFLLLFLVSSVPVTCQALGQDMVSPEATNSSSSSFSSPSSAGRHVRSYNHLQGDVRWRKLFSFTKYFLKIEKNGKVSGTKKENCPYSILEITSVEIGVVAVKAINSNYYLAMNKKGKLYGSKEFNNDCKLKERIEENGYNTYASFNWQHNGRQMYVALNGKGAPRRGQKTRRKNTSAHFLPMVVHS
Test [6] relates to glycogen synthase kinase-3 (GSK3A per assay name; protocol says GSK3B). Put plainly: compounds binding glycogen synthase kinase-3 – biochemical, small-molecule microarray, 635 nm fluorescence, GSK3A, primary screen (AID 1103). Further: the record names both GSK3A and GSK3B. The note with it: fluorescence 635 nm, higher = more signal.
The target in test [7] is Epidermal growth factor receptor (Homo sapiens) (UniProt P00533). Put plainly: compounds binding epidermal growth factor receptor – biochemical, small-molecule microarray, 635 nm fluorescence, primary screen (AID 1104).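 Further: score merges 667 nm emission intensity with spot signal to noise over triplicate slides.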 The note with it: EGFR binding, higher = more signal.
Sequence of Epidermal growth factor receptor (Homo sapiens) (P00533 whole entry, looked up): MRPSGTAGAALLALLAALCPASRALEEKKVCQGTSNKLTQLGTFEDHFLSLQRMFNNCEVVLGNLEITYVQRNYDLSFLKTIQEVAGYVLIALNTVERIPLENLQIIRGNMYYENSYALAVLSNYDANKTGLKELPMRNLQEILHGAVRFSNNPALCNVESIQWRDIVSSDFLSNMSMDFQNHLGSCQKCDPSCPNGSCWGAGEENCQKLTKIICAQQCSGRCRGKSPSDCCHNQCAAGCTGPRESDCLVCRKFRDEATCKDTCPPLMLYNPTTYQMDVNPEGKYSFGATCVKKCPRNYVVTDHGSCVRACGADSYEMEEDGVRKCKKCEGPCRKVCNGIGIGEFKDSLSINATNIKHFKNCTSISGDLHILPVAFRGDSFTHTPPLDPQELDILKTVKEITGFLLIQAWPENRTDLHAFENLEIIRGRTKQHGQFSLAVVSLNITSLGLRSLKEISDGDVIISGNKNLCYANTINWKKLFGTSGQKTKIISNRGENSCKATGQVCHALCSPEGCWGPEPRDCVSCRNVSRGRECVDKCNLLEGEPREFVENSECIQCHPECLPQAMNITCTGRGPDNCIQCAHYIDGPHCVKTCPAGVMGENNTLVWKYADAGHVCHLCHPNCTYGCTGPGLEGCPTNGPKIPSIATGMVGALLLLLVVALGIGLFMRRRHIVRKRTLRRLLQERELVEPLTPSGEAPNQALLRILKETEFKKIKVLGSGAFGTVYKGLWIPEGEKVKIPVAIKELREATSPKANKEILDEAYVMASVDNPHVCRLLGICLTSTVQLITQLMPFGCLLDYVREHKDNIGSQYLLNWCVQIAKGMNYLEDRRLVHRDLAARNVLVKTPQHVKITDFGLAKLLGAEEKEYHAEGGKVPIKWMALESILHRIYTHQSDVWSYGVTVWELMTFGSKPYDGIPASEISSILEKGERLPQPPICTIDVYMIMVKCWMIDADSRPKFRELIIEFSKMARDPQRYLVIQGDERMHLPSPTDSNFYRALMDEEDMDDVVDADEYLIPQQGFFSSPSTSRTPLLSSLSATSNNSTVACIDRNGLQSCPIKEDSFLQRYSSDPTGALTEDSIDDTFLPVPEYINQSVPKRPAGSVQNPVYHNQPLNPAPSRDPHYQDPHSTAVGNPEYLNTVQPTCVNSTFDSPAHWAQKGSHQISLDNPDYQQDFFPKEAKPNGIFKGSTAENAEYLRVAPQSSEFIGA
Test [8] deals with Follistatin-related protein 3 (Homo sapiens) (UniProt O95633). Put plainly: compounds binding follistatin-related protein 3 – biochemical, small-molecule microarray, 635 nm fluorescence, primary screen (AID 1105).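 Further: score merges emission near 667 nm and signal to noise per printed spot across three slides.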 The conditions noted are these: FSTL3 binding, higher = more signal.
Sequence of Follistatin-related protein 3 (Homo sapiens) (O95633 whole entry, looked up): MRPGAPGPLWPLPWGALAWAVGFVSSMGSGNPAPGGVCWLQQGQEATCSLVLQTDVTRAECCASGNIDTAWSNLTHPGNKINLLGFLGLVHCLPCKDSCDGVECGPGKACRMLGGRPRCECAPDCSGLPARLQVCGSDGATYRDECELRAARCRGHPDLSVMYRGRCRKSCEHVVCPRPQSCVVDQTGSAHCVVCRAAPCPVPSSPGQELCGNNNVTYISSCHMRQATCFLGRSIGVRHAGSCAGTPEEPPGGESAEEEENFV
Test [9] has as its target Dickkopf-related protein 1 (Homo sapiens) (UniProt O94907). Put plainly: small molecules binding DKK1 protein – biochemical, small-molecule microarray, 635 nm fluorescence scan, primary screen (AID 1106).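 Further: score merges emission near 667 nm with signal to noise over three replicate slides.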 The note with it: higher = more signal.
Test [10] concerns Inhibin beta A chain (activin A). Put plainly: small molecules binding activin A – biochemical, small-molecule microarray, 635 nm fluorescence scan, primary screen (AID 1107).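 Further: mouse activin A protein probed at 4.33 µg/mL on printed slides; score merges bound-protein fluorescence near 667 nm with spot signal-to-noise.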 The note with it: INHBA, higher = more signal.

Active and inactive are the calls of the source.

Sequence of Dickkopf-related protein 1 (Homo sapiens) (O94907 whole entry, looked up): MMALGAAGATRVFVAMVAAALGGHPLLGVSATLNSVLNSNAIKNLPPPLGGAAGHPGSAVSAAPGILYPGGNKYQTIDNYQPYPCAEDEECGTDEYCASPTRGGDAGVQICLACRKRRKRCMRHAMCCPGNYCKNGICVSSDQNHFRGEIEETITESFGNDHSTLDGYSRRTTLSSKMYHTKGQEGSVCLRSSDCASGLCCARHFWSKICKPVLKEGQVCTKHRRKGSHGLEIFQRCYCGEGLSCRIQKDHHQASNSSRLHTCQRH

`[N-]=[N+]=Nc1ccccc1[C@@H]1OC(c2ccc(OCCCO)cc2)=N[C@]1(Cc1ccccc1)C(=O)N1CCOCC1`: the composite z-score in test [1] was determined as 0.839; in [2], 1.05; in [3], 1.11; in test [5], 1.39; in test [6] it was 1.28; in test [7], 0.308. Besides, the results for the composite z-score in test [8], in test [9] and in test [10] were 1.16, 0.284 and 0.904, respectively. The z-score in test [4] is -1.15 (inactive).

Regarding `CCOC(=O)C[C@H]1[C@H](OC(=O)c2cc3ccccc3oc2=O)[C@@H](NC(=O)c2ccccc2)c2cc(OCCCO)ccc2N1C(=O)c1ccc2ccccc2n1`, the composite z-score was 0.485 in test [1]; -0.128 in [2]; -0.446 in test [3]; 0.72 in [5]; 0.228 in test [6]; 0.536 in test [7]. For the same compound, the composite z-score was found to be 1.11 in test [8], 0.425 in test [9] and 0.344 in [10]. In addition, the z-score in [4] was 0.0189 (inactive).

Turning to `CCC[C@@H]1C[C@@]1(CCC)[C@@H](NS(=O)(=O)c1cccc2cccnc12)c1ccc(Cl)cc1`, the composite z-score in [1] was -0.318; in [2], 0.916; in test [3] it was 1.1; in [5] it was 0.044; in test [6] it was -0.594; in test [7] it was -0.484. The composite z-score is -0.445 in test [8], -0.35 in test [9] and 1.04 in test [10]. Further, the z-score in test [4] is 0.109 (inactive).

`C=CCOC(=O)[C@@H]1[C@H]2C(=O)O[C@H](c3ccccc3)[C@H](c3ccccc3)N2[C@H](c2ccc(OCCOC(=O)[C@@H]3C[C@@H]4C(=O)NCC(=O)N4[C@@H]3c3ccc(O)cc3)cc2)[C@@]12C(=O)Nc1ccc(I)cc12`: the composite z-score in test [1] is 0.924; in test [2], -0.485; in test [3], -0.201; in test [5] it was 0.912; in test [6] it was 1.29; in [7], 0.715. In addition, the composite z-score in test [8] stood at 1.22; in [9] it was 0.82; in test [10] it was 0.0932. Moreover, in test [4], the z-score is -0.603 (inactive).

As to `COC(=O)[C@@]1(Cc2ccc(F)cc2)[C@H]2c3cc(C(=O)N(C)C)n(Cc4ccccc4)c3C[C@H]2CN1C(=O)c1ccccc1`, the composite z-score was 1.18 in test [1]; 1.06 in test [2]; 0.971 in [3]; 0.483 in [5]; -0.159 in [6]; -0.22 in test [7]. The values for the composite z-score in test [8], in test [9] and in test [10] were 0.827, -0.251 and 0.766, respectively. The z-score in [4] is -0.376 (inactive).

Consider `CC(C)C[C@@H]1NC(=O)[C@H](C(C)C)NC(=O)[C@@]23C(=O)N[C@@H](Cc4ccccc4)C2[C@H](C)[C@@]2(C)O[C@H]2C3/C=C/CC/C=C/CNC1=O` (stereo not given in full), for which the composite z-score in test [1] is 0.26; in test [2], -0.189; in [3], -0.263; in [5], 1.16; in test [6], 0.94; in test [7] it was 0.467. The composite z-score in test [8] was 1.37; in test [9], 0.384; in test [10], 1.35. In addition, the z-score in test [4] is -0.76 (inactive).

As to `CC(C)C(=C=CC[C@@H](O)c1ccc(OCCO)cc1)C[C@@H](O)c1ccccn1`, the composite z-score in [1] was 0.595; in test [2], -0.0166; in [3] it was -0.495; in test [5] it was 1.6; in [6] it was 0.854; in test [7], 0.124. Further, the composite z-score stood at 1.06 in test [8], 1.76 in [9] and 0.59 in [10]. In test [4], the z-score was 0.106 (inactive).

For the compound `[N-]=[N+]=NCc1ccccc1[C@@H]1OC(c2ccc(OCCCO)cc2)=N[C@]1(Cc1ccccc1)C(=O)NCC(O)CO` (stereo not given in full), the composite z-score in [1] is 0.62; in [2], 0.914; in test [3] it was 0.956; in test [5], 0.899; in test [6], 0.0871; in test [7], -0.519. For the same compound, the composite z-score was -1.19 in [8], -0.889 in test [9] and 0.68 in test [10]. Further, the z-score in [4] is 0.371 (inactive).

Regarding `CC(C)[Si](C#Cc1ccc(Oc2ccccc2)cc1)(O[Si](C#Cc1ccc(Oc2ccccc2)cc1)(C(C)C)C(C)C)C(C)C`, the composite z-score was 1.11 in [1]; 0.112 in [2]; -0.504 in test [3]; 1.37 in [5]; 0.478 in [6]; 0.0408 in test [7]. In addition, the composite z-score in [8] is 0.394; in test [9], 0.687; in test [10] it was -0.294. Besides, the z-score in [4] is -0.226 (inactive).

For the compound `COC(=O)[C@@]1(Cc2ccccc2)[C@H]2c3cc(C(=O)N4CCCC4)n(Cc4ccc(S(C)(=O)=O)cc4)c3C[C@H]2CN1C(=O)c1ccccc1`, the composite z-score in [1] came out at 0.525; in test [2] it was 1.52; in [3], 1.03; in test [5], 0.387; in test [6], 1.18; in test [7] it was 0.679. Besides, the composite z-score in test [8] is 0.94; in test [9] it was 0.222; in [10], 1.3. In addition, in [4], the z-score is -1.18 (inactive).

As to `C[N+](C)(C)CCCCNC(=O)[C@H]1C[C@H]2C(=O)N3CCC[C@H]3C(=O)N2[C@H]1c1cccc(OCCO)c1`, the composite z-score was 0.501 in test [1]; 0.0086 in test [2]; 0.314 in test [3]; 0.489 in test [5]; -0.415 in test [6]; -0.142 in test [7]. For the same compound, the results for the composite z-score in test [8], in [9] and in test [10] were 1.14, 1.32 and 1.08, respectively. Besides, the z-score in [4] was 0.717 (inactive).

With `CC(=O)NCCCC[C@@H]1NC(=O)[C@H]2C[C@@H](C(=O)NCCCCCCNC(=O)CS)[C@@H](c3ccc(O)cc3)N2C1=O`, the composite z-score was 0.629 in test [1]; -0.0749 in [2]; 0.986 in test [3]; 0.0258 in [5]; 0.0703 in test [6]; -0.728 in [7]. Besides, the composite z-score in [8] is -0.961; in test [9] it was -0.788; in test [10], -1.11. For the same compound, the z-score in test [4] is -0.401 (inactive).

`C=C(C)[C@@H]1CC=C(C(O)C2C=CC3C(=O)N(c4ccccc4)C(=O)C3N2Nc2ccccc2)CC1` (stereo not given in full): the composite z-score is 0.972 in [1]; 1.06 in test [2]; 0.906 in [3]; 0.852 in test [5]; 1.32 in test [6]; -0.747 in [7]. For the same compound, the composite z-score in test [8] came out at 1.15; in test [9] it was 0.364; in [10] it was 0.622. Further, the z-score in test [4] was 0.0541 (inactive).

Take `COCCOC(=O)N1C(=O)[C@@]2(c3cc(C#CCC(C(=O)OC)C(=O)OC)ccc31)[C@H](C(=O)N1CCN(c3ncccn3)CC1)[C@H]1C(=O)O[C@H](c3ccccc3)[C@H](c3ccccc3)N1[C@@H]2c1ccccc1OCCO`: the composite z-score in test [1] was 0.664; in [2], -0.0805; in test [3], -0.408; in test [5], 1.33; in [6] it was 1.3; in test [7], 0.926. Further, the figures for the composite z-score in [8], in test [9] and in test [10] were 1.38, 0.962 and 0.286, respectively. The z-score in test [4] was 0.476 (inactive).
